The text below walks through data of PubChem BioAssay AID1029 (Sanford-Burnham Center for Chemical Genomics, 2008).

The term inhibition denotes the relative decrease from the control value, in per cent.

Each structure is given as a SMILES string. The campaign covered roughly 110,000 compounds. About 80 (0.07%) were called active.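 How the source made its calls: active means inhibition above the mean of the plate negative controls plus 5 SD (cut at about 13% in these data); inactive means the rest.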 Only a selection was taken, and actives are over-represented in it overall.

This assay is described as follows: inhibitors of macrophage phagocytosis, primary screen, imaging, J774A.1 cells, IgG beads (AID 1029).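 Further: phagocytic index as fraction of beads internalized from green versus red external bead signal; plate controls were DMSO negative control for no effect and cytochalasin-D positive control for full effect.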 Conditions: J774A.1 macrophage IgG-bead phagocytosis, at 5 µM, hits give high values.
In the case of `CC(=O)c1c(C)n([O-])c2ccccc2[n+]1=O`, the inhibition was 79.2% (active).
Take `Cc1cc(F)ccc1S(=O)(=O)Nc1ncnc2scc(-c3ccc(F)cc3)c12`: the inhibition is 0.71% (inactive).
For `CCNc1ccc(C(=O)OCC(=O)N2c3ccccc3NC(=O)C2(C)C)cc1[N+](=O)[O-]` the value was -2.95% (inactive); for `CC(C)(C)NCCCOc1ccc(Cl)cc1C(C)(C)C`, -2.22% (inactive); for `CCn1ncc(CNC(=O)C2(C)CC2(Br)Br)c1C` (stereo not given), -2.71% (inactive).
On to `CCOc1ccc2nc(NC(=O)c3cc([N+](=O)[O-])ccc3N3CCOCC3)sc2c1`, for which the inhibition is 3.64% (inactive).
For `O=C(NNC(=O)c1cc2c(s1)CCCC2)c1ccccc1` the value was -4.32% (inactive).
For `COc1ccc([C@H]2[C@H](C(C)=O)N3N=Cc4ccccc4C3C23C(=O)OC(C)(C)OC3=O)cc1` (stereo not given in full) the value was 5.33% (inactive); for `COc1cc(C(=O)NNC(=O)c2ccc(S(=O)(=O)N3CCCCC3)cc2)cc(OC)c1OC`, -4.43% (inactive); for `COc1ccc2c(CC(=O)OCC(=O)Nc3ccccc3[N+](=O)[O-])coc2c1`, -0.7% (inactive).
For `Cc1ccc(N(Cc2cc3ccccc3[nH]c2=O)C(=O)c2cccs2)cc1` the value was 0.22% (inactive).
Consider `c1coc(-c2nc3nc4ccccc4n3nc2-c2ccco2)c1`, for which the inhibition is -0.8% (inactive).
Turning to `Cc1ccccc1N(C(=O)Cc1cccs1)C(C(=O)NC1CCCCC1)c1cn(C)nc1C` (stereo not given), the inhibition is -10.4% (inactive).
The value for `COC(=O)c1sc(N)c(C(=O)OC)c1COC(=O)CNS(=O)(=O)c1ccc(C)cc1` was -11.5% (inactive); that for `O=C(Cn1cc(C(F)(F)F)ccc1=O)N/N=C/c1ccc(Cl)cc1Cl` was -1.82% (inactive); that for `COc1ccc(Cc2nnc(N/N=C/c3ccccc3O)[nH]c2=O)cc1OC` was -6.04% (inactive).
On to `CCOc1ccccc1N1CCN(C(=S)Nc2ccc(S(N)(=O)=O)cc2)CC1`, for which the inhibition is -1.85% (inactive).
For `CC(=O)c1ccc2c(c1)c1ccccc1n2CC(C)C` the value was 0.3% (inactive); for `Cc1nn(Cc2ccc(F)cc2)c(C)c1NC(=O)c1cccnc1Cl`, -2.17% (inactive).
The value for `Cc1ccc(/C=C/C(=O)Nc2cc(S(=O)(=O)N3CCCCCC3)ccc2OCC(F)(F)F)o1` was -12.4% (inactive); that for `Cc1nc(-c2ccccc2)cn2c1nc1ccccc12` was -5.21% (inactive).
The value for `CCCOc1ccc(NC(=O)C2OC3OC(C)(C)OC3C3OC(C)(C)OC23)cc1` (stereo not given) was -11.4% (inactive).
`O=C(NC1CCN(Cc2ccccc2)CC1)c1c(F)cccc1F`: the inhibition was 2.58% (inactive).
For `CCc1ccc(C2N3CC4([N+](=O)[O-])CN2CC([N+](=O)[O-])(C3)C4(C)C)cc1` (stereo not given) the value was -13.9% (inactive).
For `CCCC/S(C)=N/S(=O)(=O)c1ccc(C)cc1` (stereo not given) the value was -3.8% (inactive).
Turning to `CC(=O)Nc1ccc(S(=O)(=O)NC2(C(F)(F)F)C(=O)Nc3c2c(=O)[nH]c(=O)n3Cc2ccccc2)cc1` (stereo not given), the inhibition is -1.92% (inactive).
Regarding `CCCc1nc(SCC(=O)Nc2ccc(S(=O)(=O)N(C)C)cc2)c2ccccc2n1`, the inhibition is -8.66% (inactive).
For `COc1cc(C2C(N3C(=O)c4ccccc4C3=O)C(=O)N2c2ccc(C)c(C)c2)cc(OC)c1OC` (stereo not given) the value was -9.54% (inactive); for `Cc1ccc(C2=NN(C(=O)CSc3nc(N)cc(N)n3)C(c3ccco3)C2)cc1` (stereo not given), -1.98% (inactive).
The value for `CCCn1c(=O)c2c(C(F)(F)F)cc(-c3cccs3)nc2n(CCC)c1=O` was 1.31% (inactive); that for `COc1ccc(/C=N/NC(=O)c2ccc(Cl)cc2)cc1COC(C)=O` was -2.06% (inactive); that for `COC(C(=O)NCc1ccccc1C)c1ccccc1` (stereo not given) was -6.05% (inactive).
With `COc1cc2c(cc1/C=C1/NC(=O)N(c3ccccc3)C1=O)OCO2`, the inhibition is -3.27% (inactive).
`O=C(NN1C(=O)C2C3C=CC(O3)C2C1=O)c1ccncc1` (stereo not given): the inhibition is -4.03% (inactive).
On to `O=C(NNC(=S)NCc1ccccc1)c1ccc(OC(F)F)cc1`, for which the inhibition was -3.86% (inactive).
The value for `CCS(=O)(=O)N1Cc2ccccc2CC1C(=O)Nc1nc2ccc(F)cc2s1` (stereo not given) was 7.2% (inactive).
For `CCC1CCc2c(sc(NC(C)=O)c2C#N)C1` (stereo not given) the value was -7.48% (inactive); for `CCCCCNC(=O)c1cccnc1SCC(=O)Nc1ccccc1OC`, -7.81% (inactive).
For the molecule `O=c1cc(CSc2ccccn2)nc(N2CCN(c3ccccc3)CC2)[nH]1`, the inhibition was -1.3% (inactive).
Take `COc1cc(CCC(=O)OCC(=O)Nc2cccc(S(N)(=O)=O)c2)cc(OC)c1OC`: the inhibition is -3.93% (inactive).
As to `Cc1nn(-c2ccccc2)c2c1C(c1cccc([N+](=O)[O-])c1)N(c1ccccc1)C(=O)N2` (stereo not given), the inhibition was -9.61% (inactive).
For `COc1ccccc1N1CCN(CC(=O)NC(=O)NCc2ccco2)CC1` the value was -5.49% (inactive); for `NC1=C([N+](=O)[O-])C(c2ccccc2)C2=C(CCCC2=O)O1` (stereo not given), -3.95% (inactive).
`Cc1ccc2c(c1)C1CN(C)CCC1N2C(=O)c1ccccc1NS(=O)(=O)c1ccc(F)cc1C` (stereo not given): the inhibition was -3.92% (inactive).
The value for `O=C(N/N=C/c1ccc(Br)o1)c1cncc(Br)c1` was -4.83% (inactive).
For `CC(CC(=O)N1CCN(c2ccccc2)CC1)c1ccccc1` (stereo not given) the value was -3.13% (inactive); for `CC(=O)Nc1ccc(/C(C)=N/NC(=O)CN(c2ccccc2Br)S(C)(=O)=O)cc1`, -1.53% (inactive); for `Cc1ccc(C(=O)Oc2coc(CSc3nnc(NC(=O)c4cccs4)s3)cc2=O)cc1C`, -0.5% (inactive).
The value for `CCCCCC(=O)Nc1ccc(S(=O)(=O)Nc2ccc(Cl)nn2)cc1` was -11.6% (inactive).
Regarding `CCc1c(C)nc(N2CCN(Cc3ccccc3)CC2)[nH]c1=O`, the inhibition is -1.2% (inactive).
The value for `CCc1cccc(NC(=O)CCC(=O)O)c1` was -2.13% (inactive).
Consider `COCCNc1nc(N)c([N+](=O)[O-])c(NCCO)n1`, for which the inhibition was -3.97% (inactive).
Take `N=C1C(=O)OCC1c1ccccc1NC(=O)CN1CCCCC1` (stereo not given): the inhibition is -1.24% (inactive).
As for `CN(c1nc2ccccc2n2c(-c3ccco3)nnc12)S(=O)(=O)c1ccccc1`, the inhibition was 14.8% [artifact] (active).
For `CCNS(=O)(=O)c1ccc(NC(=O)c2cncc(Br)c2)cc1` the value was -7.43% (inactive); for `CC(OC(=O)c1ccccc1N1C(=O)C2C3CCC(C3)C2C1=O)C(=O)c1ccccc1` (stereo not given), -1.86% (inactive).
With `Cc1cccc(-c2nc3ccccc3c(=O)n2NC(=O)Cc2ccc(Cl)cc2)c1`, the inhibition is -9.34% (inactive).
Regarding `CC(C)CNC(=S)Nc1ccc(F)cc1`, the inhibition was -3.14% (inactive).
In the case of `O=C(CNS(=O)(=O)c1ccccc1)NCC(=O)OCc1ccccc1F`, the inhibition is -3.58% (inactive).
As for `Cc1ccccc1OCC(=O)Nc1nc(C)c(C(=O)N(C)C)s1`, the inhibition was -2.14% (inactive).
